Values joined by “and” are separate entries in the source; they are usually repeats but may differ in a detail not shown here. Identical values can stand only once. The campaign covered roughly 220,000 compounds. About 3,300 (1.5%) were called active.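 How the source made its calls: active means compounds that cut the protein-peptide binding signal by more than 50% relative to plate controls in a single-dose test; inactive means the rest.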 Many of the other results were omitted from the sample, so actives are more common in it than they were. The source holds several records for some structures; these can differ, active in one and inactive in another.
target: Induced myeloid leukemia cell differentiation protein Mcl-1 (Homo sapiens) (UniProt Q07820); test: Mcl-1/Noxa binding inhibitors, primary screen, biochemical, TR-FRET, 1536-well (AID 1022); conditions: TR-FRET Mcl-1/Noxa peptide binding, 2 h; at 21.7 µM; stronger effect = higher value;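 further: His-tagged Mcl-1 with rhodamine Noxa BH3 peptide and terbium anti-His antibody; 0% = Mcl-1 plus Noxa peptide wells and 100% = peptide-only wells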
Sequence (Q07820 whole entry, looked up): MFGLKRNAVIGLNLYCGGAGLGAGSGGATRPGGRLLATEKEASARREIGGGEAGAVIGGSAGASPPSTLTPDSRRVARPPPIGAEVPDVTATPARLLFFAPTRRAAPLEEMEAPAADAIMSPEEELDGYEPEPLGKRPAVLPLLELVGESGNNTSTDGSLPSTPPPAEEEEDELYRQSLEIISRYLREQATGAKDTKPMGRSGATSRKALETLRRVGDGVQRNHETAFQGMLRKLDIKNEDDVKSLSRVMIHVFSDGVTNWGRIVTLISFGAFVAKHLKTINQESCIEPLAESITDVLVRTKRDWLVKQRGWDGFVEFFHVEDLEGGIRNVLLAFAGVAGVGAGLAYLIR

| SMILES | inhibition |
| --- | --- |
| CN(C)C(=S)Nc1ccc(Br)cc1Cl | -1.61% (inactive) |
| CCc1c(C)nc2cc(-c3cccs3)[nH]n2c1=O | 7.24% (inactive) |
| O=C(CSc1ccccc1)Nc1nnc(/C=C/c2ccccc2)s1 | 9.47% (inactive) |
| Nc1nnnn1/N=C/c1cc([N+](=O)[O-])ccc1O | -18% (inactive) |
| Cc1cccc2c1-c1sc(C(=O)NCCCN3CCc4ccccc4C3)cc1CO2 | 11% (inactive) |
| Cc1cc(C)c(C#N)c(N2CCC(C(N)=O)CC2)n1 | 6.16% (inactive) |
| COC(=O)c1ccc(S(=O)(=O)NCc2ccccc2)n1C | 8.72% (inactive) |
| CC(C)n1c(CN2CCN(Cc3ccccc3)CC2)nc2ccccc21 | 24.8% (inactive) |
| CCc1ccc2nc3sc(C(=O)Nc4nnc(CC)s4)c(N)c3cc2c1 | 90.1% (active) |
| O=C(NCc1cc(C(F)(F)F)cc(C(F)(F)F)c1)C1CC(c2cccc(F)c2)=NO1 (configuration not stated) | -14.9% (inactive) |
| COc1cc(C=O)ccc1Oc1nnnn1-c1ccccc1 | -17.8% (inactive) |
| COc1cccc2c(C)c(C(=O)O)[nH]c12 | 83.1% (active) |
| CC(C)Oc1ccc(CCC(=O)NNC(=S)NCc2ccccc2)cc1 | 0.21% (inactive) |
| Nc1ccc(N=Nc2ccccc2Cl)c(N)n1 | 10.8% (inactive) |
| Cc1ccc(OC(=O)c2c(C)nn(-c3ccccc3)c2C)cc1 | -10.1% (inactive) |
| O=C(Nc1cccnc1)c1ccc(Cl)c([N+](=O)[O-])c1 | 14.2% (inactive) |
| S=c1[nH]nc(-c2ccco2)n1/N=C/c1ccccc1 | 32.5% (inactive) |
| OC(c1ccccc1)C(CN1CCOCC1)c1ccccc1 (configuration not stated) | 6.74% (inactive) |
| Cc1ccc(C)c2[nH]c(=O)c(CN(Cc3cccnc3)C(=S)NCc3ccco3)cc12 | 4.29% (inactive) |
| COc1ccccc1C1=Nc2cccc3cccc(c23)N1 | 75.8% (active) |
| Cc1noc(C)c1S(=O)(=O)Nc1cc(C(F)(F)F)ccc1N1CCOCC1 | -6.09% (inactive) |
| N#CC1=C(N)Oc2c(ccc3cccnc23)C1c1ccncc1 (configuration not stated) | -11.2% (inactive) |
| Cc1ccnc(-n2sc3ccccc3c2=O)n1 | 69% (active) |
| CCN1C(=O)/C(=C2/Sc3ccccc3N2CCCS(=O)(=O)O)SC1=S | 23% (inactive) and 61.3% (active) |
| CC(=O)Nc1ccc(NC(=S)NC(=O)/C=C/c2ccccc2)cc1 | 3.86% (inactive) |
| CCN(/N=C/c1ccc(N(C)C)cc1)c1nc2ccccc2[nH]1 | 81% (active) |

| SMILES | inhibition |
| --- | --- |
| COc1ccc(OC)c(N=Cc2c(O)[nH]c3ccccc23)c1 | 20.4% (inactive) |
| N/C(=N\S(=O)(=O)c1ccc(Cl)cc1)N1CCOCC1 | -2.49% (inactive) |
| CC12CN3CCN(CC(C3)/C1=N\NC(=O)c1ccccc1N)C2 | 15.5% (inactive) |
| C=CCN(c1ccccc1C(=O)NCC(=O)OCC)S(=O)(=O)c1ccc(C)cc1 | 8.19% (inactive) |
| NC(N)=N/N=C/c1ccc(Cl)c([N+](=O)[O-])c1 | 8.52% (inactive) |
| CCn1cc(C(=O)NCC2COc3ccccc3O2)c2cc(OC)c(OC)cc2c1=O (configuration not stated) | -0.39% (inactive) |
| Nc1ccccc1Sc1ccc(C(F)(F)F)cc1[N+](=O)[O-] | -1.26% (inactive) |
| Cc1ccc(NC(=S)NC(=O)/C=C/c2ccc(Cl)cc2)cc1 | 3.6% (inactive) |
| Brc1ccc(CSc2ccc(-c3ccco3)nn2)cc1 | 5.62% (inactive) |
| COc1ccc(OC)c(C(=O)c2ccc(Cl)cc2)c1 | 6.99% (inactive) |
| COC(OC)c1ccnc(SCc2ccccc2Cl)n1 | 2.7% (inactive) |
| CCn1cc(C(=O)N2CCN(Cc3ccc4c(c3)OCO4)CC2)c2cc(OC)c(OC)cc2c1=O | 4.25% (inactive) |
| O=C(COC(=O)c1ccc(F)cc1F)Nc1ncccn1 | 65.1% (active) |
| Cc1onc(-c2ccccc2)c1C(=O)N=C(N)c1ccc(Cl)cc1 | 13.2% (inactive) |
| Cc1ccc(-c2n[nH]c(=S)n2/N=C/c2cc3c(cc2[N+](=O)[O-])OCO3)cc1 | 63.6% (active) |
| Cc1nc(C(=O)N2CCCC(C(=O)c3ccc(Cl)cc3)C2)cs1 (configuration not stated) | -4.61% (inactive) |
| CCN1C(=O)/C(=c2\s/c(=C3\Sc4ccccc4N3C)c(=O)n2C)N(C)C1=S | 46.4% (inactive) |
| CN=c1scc(-c2cc(OC)ccc2OC)n1/N=C/c1c(C)[nH]c2ccccc12 | 56.7% (active) |
| O=C1CSC(=S)N1/N=C/c1ccc(O)c([N+](=O)[O-])c1 | 85.6% (active) |
| O=C(CSc1nnc(Nc2ccccc2)s1)Nc1cccnc1Cl | 9.43% (inactive) |
| CCOC(=O)CN(C(=O)COc1nc(-c2ccccc2)cc(C)c1C#N)c1ccc(F)cc1 | 7.27% (inactive) |
| Cc1nc2c(ncn2-c2ccccc2)c(=O)n1NC(=O)CN1CCCC1 | 1.52% (inactive) |
| Cc1cc(C)n(C(=O)c2ccc(S(=O)(=O)N3CCCC3)cc2)n1 | 7.15% (inactive) |
| COc1cc(OC)c(C(=O)Nc2ccc(N(C)C)cc2)cc1OC | 51.8% (active) |
| FC(F)(F)c1cccc(Nc2ncnc3ccccc23)c1 | -37.6% (inactive) |
| Cc1ccc(/C=C/C(=O)Nc2ccc([N+](=O)[O-])c(NC(=O)/C=C/c3ccc(C)o3)c2)o1 | 88.8% (active) |

Source: PubChem BioAssay AID1022 (Emory University Molecular Libraries Screening Center, 2008)
